From PubChem BioAssay (NCI)
The panel holds about 83,000 compounds, 20% with a hit somewhere; the sample as a whole holds those more often.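 A percent growth of 40 corresponds to 60% growth inhibition; 0 means no net growth; -100 means all cells died. Active threshold: below 10.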 Active and inactive are the calls of the source.

What follows are compounds tested on HCT-116 colon (assay: NCI-60 one-dose screen, 48 h (100 = growth as untreated, 0 = no growth, -100 = all killed)). Conditions: 10 µM unless noted.
`COC(=O)c1ccc(NC(=O)Nc2ccc(C(=O)OC)cc2)cc1` was tested, and the growth was 95.3% (inactive). `N#C/C(=C\c1ccc(-c2cccc(C(F)(F)F)c2)o1)c1ccccc1` was tested, and the growth was 80.4% (inactive). With `COc1ccc2cc(-c3ccnc4c(N=Nc5ccc(Cl)cc5)c(N)nn34)ccc2c1` the growth was 99.7% (inactive). With `O=C(Cc1ccc(NC(=O)c2cccc(Cl)c2)cc1)NCc1ccccc1` the growth was 25.3% (inactive). With `CCS/C(Nc1ccccc1)=C(\C#N)C(=O)Nc1ccc(OC)cc1` the growth was 14.3% (inactive). With `CC[N+]1(CC)CC[N+]2(CCCC(C)CC2)CC1` (configuration not stated) the growth was 104% (inactive). For `COc1ccc(C(=O)/C=C/c2ccc(Cl)cc2)cc1S(=O)(=O)Nc1c(N)nc(SC)[nH]c1=O`, the growth was 11.4% (inactive). For `C=C1C(=O)O[C@H]2[C@H]1CC/C(COC(=O)/C=C/C(=O)OC/C1=C/CC[C@@]3(C)O[C@H]3[C@H]3OC(=O)C(=C)[C@@H]3CC1)=C\CC[C@@]1(C)O[C@@H]21`, the growth was 2.7% (active). `O=C1/C(=C\c2cccc3nccnc23)SC(=S)N1CCc1ccc(O)cc1` was tested, and the growth was 92% (inactive). With `O=S(=O)(NCCNc1nccc(-c2c(-c3ccc(F)c(O)c3)nc3sccn23)n1)c1ccc(F)cc1` the growth was 6.5% (active). In the case of `CC/C=C\C[C@H](O)C/C=C1/C(=O)C=C[C@@H]1C/C=C\CCCC(=O)O`, the growth is reported as 8.9% (active). `O=C1/C=C/[C@@H](O)[C@@H]2C[C@@H](O)C[C@H]2/C=C/CCC[C@H](CCO)O1` was tested, and the growth was -62.5% (active). In the case of `COc1cc(-c2nc3sccn3c2-c2ccnc(NCCNS(=O)(=O)c3ccc(Cl)cc3)n2)ccc1F`, the growth is reported as 20.9% (inactive). `C#Cc1cccc(Nc2nc(C)nc3cc(NC(=O)CCl)ccc23)c1` was tested, and the growth was -65.2% (active). With `O=C(NNC(=O)c1ccc(NC(=O)c2ccccn2)cc1)Nc1ccc2ccccc2c1` the growth was 102% (inactive). In the case of `CC1(C)C(N)=Nc2cc(OCCCN3Cc4ccccc4C3)c(OCC3CC3)cc21`, the growth is reported as 49.2% (inactive). In the case of `CN(CCC(=O)c1ccccc1)CCC(=O)c1ccccc1`, the growth is reported as 93.3% (inactive). In the case of `CCSc1oc(C)nc1[P+](c1ccccc1)(c1ccccc1)c1ccccc1`, the growth is reported as 14.4% (inactive). For `C=CCC(CCCC)(C(=O)OCC)C(=O)OCC`, the growth was 104% (inactive). In the case of `Fc1cccc(-c2ccc3c(c2)C2(CCNCC2)CN3)c1`, the growth is reported as 94.3% (inactive). For `CN(C)S(=O)(=O)Oc1ccc(-c2sc3cc(OS(=O)(=O)N(C)C)ccc3c2C(=O)c2ccc(OCCN3CCCCC3)cc2)cc1`, the growth was 40.8% (inactive). In the case of `COc1cc2c(cc1OCCCCN1CCN(C(=S)SCCC(C#N)(c3ccccc3)c3ccccc3)CC1)N=C[C@@H]1CCCN1C2=O`, the growth is reported as -62.1% (active). For `CC(C)(C)n1cc(-c2ccnc(NCCNS(=O)(=O)c3ccc(O)cc3)c2)c(-c2cccc(O)c2)n1`, the growth was 82.4% (inactive). `O=S1(=O)C=C(c2ccccc2)C(c2ccccc2)=C1` was tested, and the growth was -74.8% (active). `CCN1C(=O)N(CC)C2C1NN=c1s/c(=C\c3cnc(C)n3C)c(=O)n12` (configuration not stated) was tested, and the growth was 23.2% (inactive). In the case of `CC(=O)O[C@H]1C[C@@H]2C(C)(C)C(=O)CC[C@@]2(C)c2ccc(C(C)C)cc21`, the growth is reported as 105% (inactive). `Cc1ccc2c(=O)cc(C(=O)Nc3sc4c(c3C(=O)NCc3cccnc3)CCCC4)oc2c1C` was tested, and the growth was 109% (inactive).

The compounds below were run on HCC-2998 colon in the same assay as above. Conditions: 10 µM unless noted.
In the case of `[2H]C([2H])([2H])Oc1ccc(F)cc1/C=C/C(=O)/C=C(O)/C=C/c1cc(F)ccc1OC([2H])([2H])[2H]`, the growth is reported as 105% (inactive). `C=CC(=O)Nc1ccc(Nc2nccc(-c3ccc(N4CCCC4)c(C#N)c3)n2)cc1` was tested, and the growth was 31.5% (inactive). `N#CC1=C(N)Oc2ccc3ccccc3c2C1c1ccc([N+](=O)[O-])cc1` (configuration not stated) was tested, and the growth was 107% (inactive). For `CCOC(=O)c1nn(CC(O)c2ccccc2)c(NC(=O)Nc2cccc(F)c2)c1C` (configuration not stated), the growth was 98.3% (inactive). With `Nn1c(=O)c(=O)[nH]c2c(cnn2-c2ccccc2)c1=O` the growth was 105% (inactive). With `O=[N+]([O-])c1cc(NS(=O)(=O)c2ccccc2)ccc1NS(=O)(=O)c1ccccc1` the growth was 99.3% (inactive). For `C=C1C(=O)O[C@H]2[C@H]1CC/C(COC(=O)NCc1ccc(Cn3c(=O)sn(-c4ccc(C#N)cc4)c3=O)cc1)=C\CC[C@@]1(C)O[C@@H]21`, the growth was 104% (inactive). In the case of `Cc1nc2c(c(=O)[nH]1)C(c1ccccc1)c1ccc3ccccc3c1O2` (configuration not stated), the growth is reported as 56.6% (inactive). For `COC1=C(C)C(=O)N2[C@@H]1[C@H](c1ccccc1)OC21C=CC(=O)C=C1`, the growth was 35.7% (inactive). With `COc1cccc(CCNc2ncnc3c2ncn3Cc2nnc3c4ccccc4c(Cl)nn23)c1` the growth was 91.9% (inactive). `Fc1ccc(Cn2cc(CSc3nc4ccccc4o3)nn2)cc1` was tested, and the growth was 109% (inactive). With `CC(=O)ON1CCCC(P(=O)(OCCSC(=O)C(C)(C)C)OCCSC(=O)C(C)(C)C)C1=O` (configuration not stated) the growth was 11% (inactive). For `O=c1cc(-c2ccccc2)[nH]c2ncc(-c3ccc(F)cc3)n12`, the growth was 75.6% (inactive). In the case of `COC(=O)c1ccc(NC(=O)Nc2ccc(C(=O)OC)cc2)cc1`, the growth is reported as 108% (inactive). `N#C/C(=C\c1ccc(-c2cccc(C(F)(F)F)c2)o1)c1ccccc1` was tested, and the growth was 100% (inactive). For `COc1ccc2cc(-c3ccnc4c(N=Nc5ccc(Cl)cc5)c(N)nn34)ccc2c1`, the growth was 97.6% (inactive). For `O=C(Cc1ccc(NC(=O)c2cccc(Cl)c2)cc1)NCc1ccccc1`, the growth was 73.3% (inactive). With `CCS/C(Nc1ccccc1)=C(\C#N)C(=O)Nc1ccc(OC)cc1` the growth was 55.2% (inactive). `CC[N+]1(CC)CC[N+]2(CCCC(C)CC2)CC1` (configuration not stated) was tested, and the growth was 99.9% (inactive). With `COc1ccc(C(=O)/C=C/c2ccc(Cl)cc2)cc1S(=O)(=O)Nc1c(N)nc(SC)[nH]c1=O` the growth was 90.8% (inactive). In the case of `C=C1C(=O)O[C@H]2[C@H]1CC/C(COC(=O)/C=C/C(=O)OC/C1=C/CC[C@@]3(C)O[C@H]3[C@H]3OC(=O)C(=C)[C@@H]3CC1)=C\CC[C@@]1(C)O[C@@H]21`, the growth is reported as 106% (inactive). `O=C1/C(=C\c2cccc3nccnc23)SC(=S)N1CCc1ccc(O)cc1` was tested, and the growth was 116% (inactive). With `O=S(=O)(NCCNc1nccc(-c2c(-c3ccc(F)c(O)c3)nc3sccn23)n1)c1ccc(F)cc1` the growth was 41.8% (inactive). For `CC/C=C\C[C@H](O)C/C=C1/C(=O)C=C[C@@H]1C/C=C\CCCC(=O)O`, the growth was 57.7% (inactive). In the case of `O=C1/C=C/[C@@H](O)[C@@H]2C[C@@H](O)C[C@H]2/C=C/CCC[C@H](CCO)O1`, the growth is reported as 1.71% (active). With `COc1cc(-c2nc3sccn3c2-c2ccnc(NCCNS(=O)(=O)c3ccc(Cl)cc3)n2)ccc1F` the growth was 66.5% (inactive). `C#Cc1cccc(Nc2nc(C)nc3cc(NC(=O)CCl)ccc23)c1` was tested, and the growth was -88.1% (active). With `O=C(NNC(=O)c1ccc(NC(=O)c2ccccn2)cc1)Nc1ccc2ccccc2c1` the growth was 121% (inactive). `CC1(C)C(N)=Nc2cc(OCCCN3Cc4ccccc4C3)c(OCC3CC3)cc21` was tested, and the growth was 11.9% (inactive). `CN(CCC(=O)c1ccccc1)CCC(=O)c1ccccc1` was tested, and the growth was 93.3% (inactive). With `CCSc1oc(C)nc1[P+](c1ccccc1)(c1ccccc1)c1ccccc1` the growth was 29.5% (inactive). In the case of `C=CCC(CCCC)(C(=O)OCC)C(=O)OCC`, the growth is reported as 102% (inactive). For `Fc1cccc(-c2ccc3c(c2)C2(CCNCC2)CN3)c1`, the growth was 99.4% (inactive). In the case of `CN(C)S(=O)(=O)Oc1ccc(-c2sc3cc(OS(=O)(=O)N(C)C)ccc3c2C(=O)c2ccc(OCCN3CCCCC3)cc2)cc1`, the growth is reported as 89.2% (inactive). For `COc1cc2c(cc1OCCCCN1CCN(C(=S)SCCC(C#N)(c3ccccc3)c3ccccc3)CC1)N=C[C@@H]1CCCN1C2=O`, the growth was -72.3% (active). In the case of `CC(C)(C)n1cc(-c2ccnc(NCCNS(=O)(=O)c3ccc(O)cc3)c2)c(-c2cccc(O)c2)n1`, the growth is reported as 122% (inactive). `O=S1(=O)C=C(c2ccccc2)C(c2ccccc2)=C1` was tested, and the growth was 15.5% (inactive). With `CCN1C(=O)N(CC)C2C1NN=c1s/c(=C\c3cnc(C)n3C)c(=O)n12` (configuration not stated) the growth was 45.6% (inactive). `CC(=O)O[C@H]1C[C@@H]2C(C)(C)C(=O)CC[C@@]2(C)c2ccc(C(C)C)cc21` was tested, and the growth was 107% (inactive). With `Cc1ccc2c(=O)cc(C(=O)Nc3sc4c(c3C(=O)NCc3cccnc3)CCCC4)oc2c1C` the growth was 106% (inactive).
